Data on 9 compounds can be found in PubChem BioAssay (Tox21).

Molecules are shown by their SMILES. Results filed as inconclusive are left out. A number with no mark means an inactive call. Calls of active or inactive are those of the source. Unless noted, the call rests on the fitted dose curve; in most records, active means well fitted curve in the direction sought with a large enough effect in the repeat runs; inconclusive means weak or mixed curves; inactive means no such curve, though single readings can be large; an effect the other way counts as inactive or inconclusive.

The nature of test [1]: qHTS assay to identify small molecule antagonists of the vitamin D receptor (VDR) signaling pathway - cell viability counter screen (AID 743225). Further: on the % scale 0 is the no-effect control and ±100 the full control effect; nearly all actives have a fitted effect of over 50% in size. In a few lines:
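Parallel cytotoxicity test: VDR-UAS-bla HEK 293T, 3 nM (final) 1-alpha,25-dihydroxyvitamin D3 with test compound, 16 h, 37C. Endpoint is CellTiter-Glo luminescence in the same wells.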

Test [2] is described as follows: qHTS assay to identify small molecule agonists of the NFkB signaling pathway (AID 1159509; active means well fitted curve in the direction sought with a large enough effect in the signal ratio in the repeat runs, not every such curve was filed as active; the % refers to the signal ratio; further: series mostly up to about 61 µM; on the % scale 0 is the no-effect control and ±100 the full control effect). In a few lines: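 NFkB-bla ME-180 cells with a beta-lactamase reporter under an NF-kB response element were plated overnight, treated with compounds in DMSO for 5 hr at 37 C, then loaded with FRET substrate for 1.5 hr at room temperature.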
In general terms: Quantitative high-throughput screening tests each substance at several concentrations.

Test [3] is described as follows: qHTS assay to identify small molecule agonists of the NFkB signaling pathway - cell viability counter screen (AID 1159515; calls by dose curve; further: series mostly up to about 61 µM; on the % scale 0 is the no-effect control and ±100 the full control effect; nearly all actives have a fitted effect of over 55% in size). The procedure, abridged:
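NFkB-bla ME-180 cells, 2,000/well, were plated overnight at 37 C, 5% CO2, then exposed to compounds in DMSO for 5 hr. After the bla FRET read, CellTiter-Glo was added to the same wells; luminescence was read after 30 min at room temperature.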

Test [4] can be described thus: qHTS assay to identify small molecule agonists of the endoplasmic reticulum stress response signaling pathway (AID 1159516; active means well fitted activation curve with a large enough effect in the signal ratio in the repeat runs, not every such curve was filed as active; the % refers to the signal ratio; further: on the % scale 0 is the no-effect control and ±100 the full control effect). The procedure, abridged: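 CellSensor ESRE-bla HeLa cells, carrying a beta-lactamase reporter driven by the ER stress response element, were plated overnight and exposed to compounds for 5 hr at 37 C. Reporter activity was read as FRET substrate fluorescence after 2 hr at room temperature.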

A short description of test [5]: qHTS assay to identify small molecule agonists of the endoplasmic reticulum stress response signaling pathway - cell viability counter screen (AID 1159517; calls by dose curve; further: series mostly up to about 61 µM; on the % scale 0 is the no-effect control and ±100 the full control effect; nearly all actives have a fitted effect of over 50% in size). The procedure, abridged:
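Counter-screen wells were identical to the reporter wells. Cells were plated at 1,500 per well and dosed for 5 hr, then read for luminescence 30 min after CellTiter-Glo addition.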

Test [6] can be described thus: qHTS assay to identify small molecule antagonists of the retinoid-related orphan receptor gamma (ROR-gamma) signaling pathway - cell viability counter screen (AID 1159520). Further: on the % scale 0 is the no-effect control and ±100 the full control effect; nearly all actives have a fitted effect of over 50% in size. The procedure, abridged:
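Tet-on ROR gamma CHO cells were given compounds for 2 hr, then doxycycline hyclate at 1 uM final, and incubated 16 hr at 37 C. Viability was measured as ATP content by CellTiter-Glo luminescence.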

For test [7], the target named is Nuclear receptor ROR-gamma (Homo sapiens) (UniProt P51449). Nature of the test: qHTS assay to identify small molecule antagonists of the retinoid-related orphan receptor gamma (ROR-gamma) signaling pathway (AID 1159521; further: nearly all actives have a fitted effect of over 50% in size; further: potency means the concentration at half of the fitted maximal effect). The procedure, abridged:
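Decreased RORE-driven luciferase luminescence indicates antagonism. Tet-on RORγ CHO cells received compound, then 1 uM final doxycycline 2 h later; signal read after 16 h incubation.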

Test [8] in a line: qHTS assay to identify small molecule agonists of the AP-1 signaling pathway - cell viability counter screen (AID 1159525; calls by dose curve; further: nearly all actives have a fitted effect of over 55% in size). The procedure, abridged:
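AP-1-bla ME-180 cells in Opti-MEM with 0.5% dialyzed FBS, compound exposure 5 h at 37 C in 15-point titration. Viability read in the same wells as ATP content by CellTiter-Glo luminescence, normalised to tetra-n-octylammonium bromide and DMSO controls.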

The nature of test [9]: qHTS assay to identify small molecule agonists of the AP-1 signaling pathway (AID 1159526; calls by dose curve; further: on the % scale 0 is the no-effect control and ±100 the full control effect).
A short description of test [10]: qHTS assay to identify small molecule antagonists of the retinoid acid receptor (RAR) signaling pathway - cell viability counter screen (AID 1159551). Further: on the % scale 0 is the no-effect control and ±100 the full control effect; nearly all actives have a fitted effect of over 35% in size. The procedure, abridged: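 C3RL4 cells were seeded overnight at 37 C, then treated with compounds plus 1 uM (final) retinol for 6 h at 37 C. Viability was read as ATP by CellTiter-Glo luminescence after 30 min at room temperature.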

The nature of test [11]: qHTS assay to identify small molecule agonists of the RXR signaling pathway - cell viability counter screen (AID 1159529). The procedure, abridged:
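In this parallel viability measure, GeneBLAzer RXR-alpha HEK 293T cells (2% charcoal-stripped FBS) were given a 5 hr preincubation, treated with compounds 16 hr at 37 C, and read by CellTiter-Glo luminescence.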

The nature of test [12]: qHTS assay to identify small molecule antagonists of the retinoic acid receptor (RAR) signaling pathway (AID 1159552). In a few lines: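 C3RL4 RARE-luc cells, overnight plating; retinol 1 uM final added right after compound; 6 hr 37 C; luciferase read at 30 min RT.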
The nature of test [13]: qHTS assay to identify small molecule agonists of the retinoic acid receptor (RAR) signaling pathway (AID 1159553). Further: on the % scale 0 is the no-effect control and ±100 the full control effect. In a few lines:
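C3RL4 cells carrying a RARE luciferase reporter were plated overnight at 37 C, then exposed to compounds in DMSO for 6 hr at 37 C and 5% CO2. Luminescence was read 30 min after luciferase reagent addition at room temperature.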

Test [14] has as its target Retinoic acid receptor RXR-alpha (Homo sapiens) (UniProt P19793). The test is described as follows: qHTS assay to identify small molecule agonists of the RXR signaling pathway (AID 1159527; calls by dose curve; further: on the % scale 0 is the no-effect control and ±100 the full control effect; nearly all actives have a fitted effect of over 35% in size). In a few lines: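 16 hr incubation of compound-treated RXR-alpha-UAS-bla HEK 293T cells (2% charcoal-stripped FBS, 37 C) preceded a 2 hr room-temperature LiveBLAzer FRET substrate step and blue/green fluorescence measurement.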

Test [15] in a line: qHTS assay to identify small molecule antagonists of the estrogen related receptor (ERR) signaling pathway (AID 1224819). The procedure, abridged: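 ERR reporter cells were plated at 2,000 cells/well and left 6 h at 37 C/5% CO2 before pin-tool transfer of compounds in DMSO. After 18 h at 37 C, One-Glo was added and luminescence was read 30 min later at room temperature.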
A short description of test [16]: qHTS assay to identify small molecule agonists of the estrogen related receptor (ERR) signaling pathway (AID 1224820). Further: on the % scale 0 is the no-effect control and ±100 the full control effect. In a few lines: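 ERR reporter cells (NTP line) plated 2,000/well, incubated 6 h at 37 C/5% CO2, then pinned with compounds in DMSO and held 18 h at 37 C. One-Glo added; luminescence read after 30 min at room temperature.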
The subject of test [17] is estrogen-related receptor alpha (ERRalpha) with PGC-1alpha coactivator, human. Nature of the test: qHTS assay to identify small molecule antagonists of the estrogen related receptor signaling pathway with the pleiotropic PPARgamma coactivator (PGC) (AID 1224821; calls by dose curve). In a few lines:
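Cells engineered for PGC/ERR signalling (line from NTP) were plated 6 h at 37 C/5% CO2, then exposed to DMSO-dissolved compound for 18 h at 37 C. Luciferase activity was read by One-Glo luminescence after 30 min at room temperature.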

Test [18] is described as follows: qHTS assay to identify small molecule agonists of the estrogen related receptor signaling pathway with the pleiotropic PPARgamma coactivator (PGC) (AID 1224823). Further: on the % scale 0 is the no-effect control and ±100 the full control effect. The procedure, abridged:
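PGC/ERR reporter cells were seeded, rested 6 h at 37 C/5% CO2, then exposed to compounds in DMSO by pin transfer for 18 h at 37 C. Luciferase activity was read as luminescence after One-Glo reagent and 30 min at room temperature.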

Sequence of Retinoic acid receptor RXR-alpha (Homo sapiens) (P19793 whole entry, looked up): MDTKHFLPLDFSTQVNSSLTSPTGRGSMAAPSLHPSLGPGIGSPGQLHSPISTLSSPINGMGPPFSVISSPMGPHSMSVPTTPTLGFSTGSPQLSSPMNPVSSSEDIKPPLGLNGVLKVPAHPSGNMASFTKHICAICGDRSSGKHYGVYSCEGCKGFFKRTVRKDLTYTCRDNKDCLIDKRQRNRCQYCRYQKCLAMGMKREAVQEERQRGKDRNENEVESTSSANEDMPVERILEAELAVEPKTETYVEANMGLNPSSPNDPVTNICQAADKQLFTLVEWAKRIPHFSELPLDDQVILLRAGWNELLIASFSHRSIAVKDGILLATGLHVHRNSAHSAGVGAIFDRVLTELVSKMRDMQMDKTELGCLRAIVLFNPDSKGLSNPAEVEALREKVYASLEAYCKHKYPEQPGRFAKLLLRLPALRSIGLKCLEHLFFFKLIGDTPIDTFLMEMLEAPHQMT

In the case of `C=C[Si]1(C)O[Si](C)(C=C)O[Si](C)(C=C)O[Si](C)(C=C)O1` (stereo not given), the call in test [1], in test [2], in test [3], in [4], in test [5] and in test [8] was inactive. Moreover, in test [10], the outcome was inactive. Also, the Potency entry in [6], in test [7] and in test [9] was “inactive” each time.

Take `CCCCCC1CCC(=O)O1` (stereo not given): the call in test [2], in test [3], in test [4], in [5] and in test [10] was inactive. The Potency result in test [6], in test [7], in test [9] and in test [11] was “inactive” in each case.

For `CC1=CC(=C(c2ccc(N)cc2)c2ccc(N)cc2)C=CC1=N`, the activation in test [2] is 0.0131% [at 6.95 µM]; in test [4] it was -5.36% [at 6.95 µM]; in [9], -9.58% [at 6.97 µM]; in test [13] it was -1.68% [at 8.36 µM]. Moreover, the activity, negative = cytotoxic in test [3] is 11% [at 6.95 µM]. In test [5], the activity change, negative = cytotoxicity was -9.14% [at 6.95 µM]. The activity, negative = cytotoxicity in [6] was -12.6% [at 8.39 µM]. Also, in test [7], the activity change, negative = inhibition was -15.2% [at 8.39 µM]. The viability change, negative = cytotoxic in test [8] was 23.5% [at 6.97 µM]. In test [12], the activity, negative = inhibition was -2.67% [at 8.39 µM].

As to `CCOc1ccc(NC(C)=O)cc1N`, the compound was called inactive in test [1], in [2], in [3], in [4], in test [5] and in test [8]. In addition, the outcome in [12] was inactive. For the same compound, the Potency entry in [6], in test [7], in [9] and in test [11] was “inactive” in each case.

Consider `Cc1ccc(S(=O)(=O)NC(=O)NC2CCCC2)cc1`, for which the call in test [1], in test [2], in test [3], in test [4], in [5] and in test [8] was inactive. In addition, the compound was called inactive in [14] and in test [10]. In addition, the Potency entry in test [6], in test [7], in test [11] and in [13] was “inactive” in each case.

As to `CNc1ccccc1`, the compound was classed as inactive in test [1], in test [2], in [3], in test [4], in [5] and in test [8]. Also, the Potency result in test [6], in test [7], in [9] and in test [11] was “inactive” throughout.

Consider `CC(=O)Oc1cccc2c1C(=O)c1c(OC(C)=O)cc(C(=O)O)cc1C2=O`, for which the call in test [1], in [2], in test [3], in test [4], in test [5] and in test [10] was inactive. In test [12], the compound was called inactive. The Potency entry in test [6], in [7], in test [9], in test [11] and in test [13] was “inactive” in each case.

Consider `O=C(O)c1ccccc1-n1cc(C(=O)O)c(=O)c2cc(Nc3c(F)cc(F)cc3Cl)c(Cl)cc21`, for which the compound was called inactive in test [2], in [3], in [4], in [5], in [8] and in test [10]. Also, the outcome in test [12] was inactive. Besides, the Potency entry in [6], in [7], in test [9] and in [13] was “inactive” each time.

For `CC1=C(C)C(=O)C(CCCCC#CCCCC#CCO)=C(C)C1=O`, the compound was classed as inactive in test [1], in test [2], in test [3], in [4], in [5] and in test [8]. Also, the call in test [10], in [16], in [17] and in test [18] was inactive. Besides, the Potency entry in test [6], in test [9] and in test [13] was “inactive” throughout. Moreover, the Potency in [7] is 29.8 µM (active); in test [15] it was 12.8 µM (active).
